From PMC7862700, “An all-to-all approach to the identification of sequence-specific readers for epigenetic DNA modifications on cytosine”

How the values were obtained:
Test in all cases: DAPPL (digital affinity profiling via proximity ligation, sequencing); 10 mM Tris-HCl pH 7.5, 50 mM NaCl, 1 mM DTT, 4% glycerol, room temperature, 30 min; GST-TFs on glutathione beads, 16-mer random dsDNA library, 0.1% formaldehyde crosslink after washing; high values mean tight binding
Details in all cases: protein: recombinant; tags: N-terminal GST; dsDNA, one strand shown
FLI1 = biological target: T1, FLI1 (Homo sapiens, UniProt Q01543 1-452)
T1 sequence: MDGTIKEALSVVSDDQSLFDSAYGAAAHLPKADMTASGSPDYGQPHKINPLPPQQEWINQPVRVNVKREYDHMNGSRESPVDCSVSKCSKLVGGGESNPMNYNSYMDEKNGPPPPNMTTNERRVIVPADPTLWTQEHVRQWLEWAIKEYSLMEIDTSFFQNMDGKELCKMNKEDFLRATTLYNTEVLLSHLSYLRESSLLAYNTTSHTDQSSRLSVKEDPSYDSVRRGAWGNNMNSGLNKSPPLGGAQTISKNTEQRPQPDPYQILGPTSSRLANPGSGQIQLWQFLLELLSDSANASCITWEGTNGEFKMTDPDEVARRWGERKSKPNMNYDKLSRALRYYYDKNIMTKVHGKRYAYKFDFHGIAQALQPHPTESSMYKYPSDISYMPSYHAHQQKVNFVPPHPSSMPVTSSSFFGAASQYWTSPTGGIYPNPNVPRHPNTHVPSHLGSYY
Outline: (§1)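 Sequencing on an Illumina NextSeq500 followed washing, crosslinking with 0.1% formaldehyde, proximity ligation (BsaI/T4 ligase, 1 h, 37 °C) and PCR amplification of pools that had been incubated for 30 min at room temperature with 200 nmole of a random double-stranded 16-mer DNA library in Tris/NaCl/DTT/glycerol buffer. Each pool held DNA-barcoded human transcription factors, expressed in yeast as GST fusions and captured on glutathione beads, plus a tag-only sample. Binding signal is a hexamer's read frequency for a factor divided by its frequency in the tag-only sample.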

ELK1 = biological target: T2, ELK1 (Homo sapiens, UniProt P19419 1-428)
T2 sequence: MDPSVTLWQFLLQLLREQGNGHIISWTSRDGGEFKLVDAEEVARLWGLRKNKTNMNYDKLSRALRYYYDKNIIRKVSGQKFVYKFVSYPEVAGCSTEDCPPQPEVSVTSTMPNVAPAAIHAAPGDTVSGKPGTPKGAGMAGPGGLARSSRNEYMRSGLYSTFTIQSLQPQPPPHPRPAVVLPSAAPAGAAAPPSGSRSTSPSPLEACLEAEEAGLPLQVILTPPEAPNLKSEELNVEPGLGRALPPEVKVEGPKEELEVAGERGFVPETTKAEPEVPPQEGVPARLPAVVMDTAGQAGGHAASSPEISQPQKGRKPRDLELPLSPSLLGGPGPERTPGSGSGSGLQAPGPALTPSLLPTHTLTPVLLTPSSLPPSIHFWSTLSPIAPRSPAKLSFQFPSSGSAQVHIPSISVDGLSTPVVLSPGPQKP
Outline: as §1

GABPA = biological target: T3, GABPA (Homo sapiens, UniProt Q06546 1-454)
T3 sequence: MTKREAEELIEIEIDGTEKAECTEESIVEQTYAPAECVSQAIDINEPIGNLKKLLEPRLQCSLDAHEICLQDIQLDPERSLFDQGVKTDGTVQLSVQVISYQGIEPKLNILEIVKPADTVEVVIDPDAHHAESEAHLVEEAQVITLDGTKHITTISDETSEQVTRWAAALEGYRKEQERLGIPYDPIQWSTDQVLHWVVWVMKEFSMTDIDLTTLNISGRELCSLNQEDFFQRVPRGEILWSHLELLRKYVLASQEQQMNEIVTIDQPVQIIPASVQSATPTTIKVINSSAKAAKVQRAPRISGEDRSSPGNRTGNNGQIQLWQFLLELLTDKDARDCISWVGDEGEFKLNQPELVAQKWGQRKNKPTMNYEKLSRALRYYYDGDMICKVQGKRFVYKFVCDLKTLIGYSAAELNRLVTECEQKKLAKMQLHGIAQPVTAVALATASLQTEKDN
Outline: as §1

ERG = biological target: T4, ERG (Homo sapiens, UniProt P11308 1-479)
T4 sequence: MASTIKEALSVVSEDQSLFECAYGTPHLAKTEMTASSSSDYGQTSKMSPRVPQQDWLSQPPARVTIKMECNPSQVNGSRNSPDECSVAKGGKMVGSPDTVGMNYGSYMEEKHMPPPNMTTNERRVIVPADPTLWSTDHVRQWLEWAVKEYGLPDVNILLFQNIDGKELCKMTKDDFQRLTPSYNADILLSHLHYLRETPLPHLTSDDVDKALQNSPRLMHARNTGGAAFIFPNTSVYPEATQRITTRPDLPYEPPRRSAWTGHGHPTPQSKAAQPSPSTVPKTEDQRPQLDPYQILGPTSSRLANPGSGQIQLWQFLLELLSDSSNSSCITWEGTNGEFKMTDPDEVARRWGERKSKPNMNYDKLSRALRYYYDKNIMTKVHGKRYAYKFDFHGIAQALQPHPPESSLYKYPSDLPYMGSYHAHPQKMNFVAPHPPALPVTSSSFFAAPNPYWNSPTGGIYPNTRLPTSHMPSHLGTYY
Outline: as §1

ELF1 = ELF1 (Homo sapiens, UniProt P32519 1-619)
Outline: as §1

EHF = biological target: T5, EHF (Homo sapiens, UniProt Q9NZC4 1-300)
T5 sequence: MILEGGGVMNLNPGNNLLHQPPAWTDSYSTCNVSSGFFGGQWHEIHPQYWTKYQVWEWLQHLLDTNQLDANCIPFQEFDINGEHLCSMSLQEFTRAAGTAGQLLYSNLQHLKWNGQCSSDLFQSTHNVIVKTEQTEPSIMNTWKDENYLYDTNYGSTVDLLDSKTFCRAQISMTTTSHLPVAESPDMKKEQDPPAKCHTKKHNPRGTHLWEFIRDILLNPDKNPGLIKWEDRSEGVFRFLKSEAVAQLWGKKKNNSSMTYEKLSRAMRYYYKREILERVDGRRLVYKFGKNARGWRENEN
Outline: as §1

SPI1 = SPI1 (Homo sapiens, UniProt P17947 1-270)
Outline: as §1

SPIB = SPIB (Homo sapiens, UniProt Q01892 1-262)
Outline: as §1

ELK3 = biological target: T6, ELK3 (Homo sapiens, UniProt P41970 1-407)
T6 sequence: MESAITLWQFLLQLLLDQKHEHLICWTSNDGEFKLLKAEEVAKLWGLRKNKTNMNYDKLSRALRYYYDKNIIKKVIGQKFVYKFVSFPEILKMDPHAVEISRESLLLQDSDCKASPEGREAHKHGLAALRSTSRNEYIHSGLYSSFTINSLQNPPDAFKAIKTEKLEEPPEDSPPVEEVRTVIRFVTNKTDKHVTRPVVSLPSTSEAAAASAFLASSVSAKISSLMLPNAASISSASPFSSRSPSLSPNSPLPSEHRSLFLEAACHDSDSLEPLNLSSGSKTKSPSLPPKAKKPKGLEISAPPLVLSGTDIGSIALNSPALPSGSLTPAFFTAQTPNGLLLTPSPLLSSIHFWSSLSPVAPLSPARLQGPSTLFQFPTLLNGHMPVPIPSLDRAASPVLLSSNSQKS
Outline: as §1

FEV = biological target: T7, FEV (Homo sapiens, UniProt Q99581 1-238)
T7 sequence: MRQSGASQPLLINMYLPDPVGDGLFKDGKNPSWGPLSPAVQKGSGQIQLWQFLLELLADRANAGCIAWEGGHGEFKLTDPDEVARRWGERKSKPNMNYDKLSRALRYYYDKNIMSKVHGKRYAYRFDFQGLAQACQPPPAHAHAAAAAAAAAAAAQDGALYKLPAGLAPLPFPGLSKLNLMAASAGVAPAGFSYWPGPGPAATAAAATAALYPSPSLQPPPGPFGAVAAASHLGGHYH
Outline: as §1

ETV5 = ETV5 (Homo sapiens, UniProt P41161 1-510)
Outline: as §1

SPIC = biological target: T8, SPIC (Homo sapiens, UniProt Q8N5J4 1-248)
T8 sequence: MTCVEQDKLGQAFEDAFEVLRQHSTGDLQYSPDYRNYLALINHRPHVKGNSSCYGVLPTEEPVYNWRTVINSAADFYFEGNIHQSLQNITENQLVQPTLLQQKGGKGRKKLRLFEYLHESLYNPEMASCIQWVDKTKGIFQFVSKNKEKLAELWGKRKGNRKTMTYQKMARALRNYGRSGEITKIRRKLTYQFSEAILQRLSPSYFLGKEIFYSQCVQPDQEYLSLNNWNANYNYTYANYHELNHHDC
Outline: as §1

ELF4 = ELF4 (Homo sapiens, UniProt Q99607 1-663)
Outline: as §1

ELK4 = biological target: T9, ELK4 (Homo sapiens, UniProt P28324-2 1-405)
T9 sequence: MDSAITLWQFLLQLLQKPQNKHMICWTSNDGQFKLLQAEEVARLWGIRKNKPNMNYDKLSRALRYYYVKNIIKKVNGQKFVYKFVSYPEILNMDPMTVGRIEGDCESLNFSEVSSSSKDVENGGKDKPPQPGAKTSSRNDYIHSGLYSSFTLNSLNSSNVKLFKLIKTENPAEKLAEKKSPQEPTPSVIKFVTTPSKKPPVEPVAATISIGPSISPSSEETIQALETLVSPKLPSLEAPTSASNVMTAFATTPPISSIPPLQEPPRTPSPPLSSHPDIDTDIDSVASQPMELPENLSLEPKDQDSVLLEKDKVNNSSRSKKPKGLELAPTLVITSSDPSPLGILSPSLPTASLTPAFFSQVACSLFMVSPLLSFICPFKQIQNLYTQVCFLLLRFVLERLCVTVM
Outline: as §1

ETV2 = biological target: T10, ETV2 (Homo sapiens, UniProt O00321 1-342)
T10 sequence: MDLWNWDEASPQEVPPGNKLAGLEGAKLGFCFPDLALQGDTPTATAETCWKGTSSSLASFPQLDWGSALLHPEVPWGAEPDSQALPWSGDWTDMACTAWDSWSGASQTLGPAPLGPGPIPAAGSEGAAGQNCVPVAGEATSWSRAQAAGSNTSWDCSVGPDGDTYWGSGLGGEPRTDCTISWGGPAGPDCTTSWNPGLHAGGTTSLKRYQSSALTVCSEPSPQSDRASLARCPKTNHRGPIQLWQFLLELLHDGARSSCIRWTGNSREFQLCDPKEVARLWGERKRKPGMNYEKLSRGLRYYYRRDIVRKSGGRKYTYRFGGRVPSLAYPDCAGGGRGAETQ
Outline: as §1

ELF3 = biological target: T11, ELF3 (Homo sapiens, UniProt P78545 1-371)
T11 sequence: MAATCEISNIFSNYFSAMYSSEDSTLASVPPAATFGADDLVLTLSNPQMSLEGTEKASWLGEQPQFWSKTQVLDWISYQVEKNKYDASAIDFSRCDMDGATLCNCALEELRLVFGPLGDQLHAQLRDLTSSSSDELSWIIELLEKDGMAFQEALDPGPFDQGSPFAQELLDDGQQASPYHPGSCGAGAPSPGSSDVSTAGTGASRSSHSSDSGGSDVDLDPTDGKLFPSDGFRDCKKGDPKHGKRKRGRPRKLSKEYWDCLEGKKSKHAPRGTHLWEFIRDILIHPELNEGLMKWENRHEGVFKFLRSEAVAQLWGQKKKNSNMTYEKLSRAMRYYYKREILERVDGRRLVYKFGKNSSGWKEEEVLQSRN
Outline: as §1

ETV1 = ETV1 (Homo sapiens, UniProt P50549 1-477)
Outline: as §1

Sequence of SPIB (Q01892 whole entry): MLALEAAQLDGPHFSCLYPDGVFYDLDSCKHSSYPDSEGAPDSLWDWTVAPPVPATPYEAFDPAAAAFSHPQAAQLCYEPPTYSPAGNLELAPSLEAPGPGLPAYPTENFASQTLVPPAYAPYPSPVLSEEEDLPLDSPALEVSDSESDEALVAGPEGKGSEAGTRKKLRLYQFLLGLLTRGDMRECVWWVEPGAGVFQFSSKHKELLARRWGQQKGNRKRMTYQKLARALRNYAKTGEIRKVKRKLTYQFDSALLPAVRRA
Sequence of ETV1 (P50549 whole entry): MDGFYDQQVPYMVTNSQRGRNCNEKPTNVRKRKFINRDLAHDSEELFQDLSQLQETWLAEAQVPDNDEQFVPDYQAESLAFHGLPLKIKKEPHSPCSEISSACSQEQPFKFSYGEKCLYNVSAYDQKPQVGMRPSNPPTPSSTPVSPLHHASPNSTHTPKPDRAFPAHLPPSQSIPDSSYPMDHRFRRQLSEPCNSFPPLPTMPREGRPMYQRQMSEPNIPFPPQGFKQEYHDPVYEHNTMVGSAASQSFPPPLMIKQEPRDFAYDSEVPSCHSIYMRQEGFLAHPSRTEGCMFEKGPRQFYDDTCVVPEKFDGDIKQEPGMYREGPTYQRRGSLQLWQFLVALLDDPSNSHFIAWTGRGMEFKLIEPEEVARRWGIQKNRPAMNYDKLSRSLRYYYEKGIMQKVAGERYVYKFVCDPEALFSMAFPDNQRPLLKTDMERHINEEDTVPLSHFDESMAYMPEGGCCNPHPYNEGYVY
Sequence of ELF1 (P32519 whole entry): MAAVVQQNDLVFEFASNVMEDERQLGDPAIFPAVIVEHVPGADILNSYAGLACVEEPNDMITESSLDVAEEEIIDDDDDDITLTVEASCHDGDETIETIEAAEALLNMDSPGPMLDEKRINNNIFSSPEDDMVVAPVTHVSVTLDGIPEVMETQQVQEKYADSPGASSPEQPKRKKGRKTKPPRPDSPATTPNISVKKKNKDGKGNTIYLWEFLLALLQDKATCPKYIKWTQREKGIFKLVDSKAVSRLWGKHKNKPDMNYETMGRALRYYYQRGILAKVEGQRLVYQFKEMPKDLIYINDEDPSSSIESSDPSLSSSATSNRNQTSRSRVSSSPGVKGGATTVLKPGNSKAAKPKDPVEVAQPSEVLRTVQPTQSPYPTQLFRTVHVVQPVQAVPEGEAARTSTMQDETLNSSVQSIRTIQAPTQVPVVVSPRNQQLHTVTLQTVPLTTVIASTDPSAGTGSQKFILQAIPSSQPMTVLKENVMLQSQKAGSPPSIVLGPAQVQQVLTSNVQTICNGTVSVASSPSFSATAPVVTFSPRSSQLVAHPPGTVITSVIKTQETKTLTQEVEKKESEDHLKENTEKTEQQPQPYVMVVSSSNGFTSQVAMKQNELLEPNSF
Sequence of ELF4 (Q99607 whole entry): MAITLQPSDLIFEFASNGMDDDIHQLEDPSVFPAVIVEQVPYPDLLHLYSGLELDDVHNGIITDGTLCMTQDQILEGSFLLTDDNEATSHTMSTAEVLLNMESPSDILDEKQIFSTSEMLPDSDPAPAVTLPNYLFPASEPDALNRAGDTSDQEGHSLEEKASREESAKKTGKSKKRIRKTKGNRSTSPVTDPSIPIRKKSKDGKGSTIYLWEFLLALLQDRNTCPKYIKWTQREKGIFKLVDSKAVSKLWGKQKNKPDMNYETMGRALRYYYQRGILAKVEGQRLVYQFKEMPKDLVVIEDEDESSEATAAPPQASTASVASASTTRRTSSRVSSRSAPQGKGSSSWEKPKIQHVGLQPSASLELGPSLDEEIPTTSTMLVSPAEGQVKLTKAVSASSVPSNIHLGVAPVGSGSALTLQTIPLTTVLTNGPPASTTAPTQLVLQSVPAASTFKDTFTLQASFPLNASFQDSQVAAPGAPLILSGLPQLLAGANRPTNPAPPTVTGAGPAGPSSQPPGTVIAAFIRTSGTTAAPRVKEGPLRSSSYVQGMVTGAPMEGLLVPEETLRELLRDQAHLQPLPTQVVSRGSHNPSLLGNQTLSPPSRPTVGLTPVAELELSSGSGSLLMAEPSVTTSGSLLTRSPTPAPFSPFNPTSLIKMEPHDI
Sequence of ETV5 (P41161 whole entry): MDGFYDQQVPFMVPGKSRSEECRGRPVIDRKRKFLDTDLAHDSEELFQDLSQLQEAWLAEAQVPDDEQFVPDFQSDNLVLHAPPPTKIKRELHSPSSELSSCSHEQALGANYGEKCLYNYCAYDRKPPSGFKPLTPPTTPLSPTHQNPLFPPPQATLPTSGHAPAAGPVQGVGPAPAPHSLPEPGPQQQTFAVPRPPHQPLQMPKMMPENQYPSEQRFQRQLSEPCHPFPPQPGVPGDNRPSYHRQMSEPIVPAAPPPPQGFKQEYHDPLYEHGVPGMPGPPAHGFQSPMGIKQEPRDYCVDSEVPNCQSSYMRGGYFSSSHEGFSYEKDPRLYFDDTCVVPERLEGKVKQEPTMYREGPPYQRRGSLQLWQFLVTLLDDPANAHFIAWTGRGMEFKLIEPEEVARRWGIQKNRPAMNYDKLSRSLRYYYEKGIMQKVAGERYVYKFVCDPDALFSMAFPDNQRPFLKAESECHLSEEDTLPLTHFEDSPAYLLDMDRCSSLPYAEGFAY

| Sequence | binding signal (FLI1) | binding signal (ELK1) | binding signal (GABPA) | binding signal (ERG) | binding signal (ELF1) | binding signal (EHF) | binding signal (SPI1) | binding signal (SPIB) | binding signal (ELK3) | binding signal (FEV) | binding signal (ETV5) | binding signal (SPIC) | binding signal (ELF4) | binding signal (ELK4) | binding signal (ETV2) | binding signal (ELF3) | binding signal (ETV1) |
| --- | --- | --- | --- | --- | --- | --- | --- | --- | --- | --- | --- | --- | --- | --- | --- | --- | --- |
| AGCAGC | 1.08 fold enrichment (6-mer frequency, TF over GST control) | 1.06 fold enrichment (6-mer frequency, TF over GST control) | 1.11 fold enrichment (6-mer frequency, TF over GST control) | 1.11 fold enrichment (6-mer frequency, TF over GST control) | 1.19 fold enrichment (6-mer frequency, TF over GST control) | 1.1 fold enrichment (6-mer frequency, TF over GST control) | 1.05 fold enrichment (6-mer frequency, TF over GST control) | 1.11 fold enrichment (6-mer frequency, TF over GST control) | 1.16 fold enrichment (6-mer frequency, TF over GST control) | 1.12 fold enrichment (6-mer frequency, TF over GST control) | 1.18 fold enrichment (6-mer frequency, TF over GST control) | 1.11 fold enrichment (6-mer frequency, TF over GST control) | 1.14 fold enrichment (6-mer frequency, TF over GST control) | 1.05 fold enrichment (6-mer frequency, TF over GST control) | 1.07 fold enrichment (6-mer frequency, TF over GST control) | 1.08 fold enrichment (6-mer frequency, TF over GST control) | 1.17 fold enrichment (6-mer frequency, TF over GST control) |
| CATGGT | 1.25 fold enrichment (6-mer frequency, TF over GST control) | 1.29 fold enrichment (6-mer frequency, TF over GST control) | 1.29 fold enrichment (6-mer frequency, TF over GST control) | 1.38 fold enrichment (6-mer frequency, TF over GST control) | 1.21 fold enrichment (6-mer frequency, TF over GST control) | 1.22 fold enrichment (6-mer frequency, TF over GST control) | 1.27 fold enrichment (6-mer frequency, TF over GST control) | 1.26 fold enrichment (6-mer frequency, TF over GST control) | 1.3 fold enrichment (6-mer frequency, TF over GST control) | 1.08 fold enrichment (6-mer frequency, TF over GST control) | 1.24 fold enrichment (6-mer frequency, TF over GST control) | 1.39 fold enrichment (6-mer frequency, TF over GST control) | 1.32 fold enrichment (6-mer frequency, TF over GST control) | 1.32 fold enrichment (6-mer frequency, TF over GST control) | 1.13 fold enrichment (6-mer frequency, TF over GST control) | 1.35 fold enrichment (6-mer frequency, TF over GST control) | 1.29 fold enrichment (6-mer frequency, TF over GST control) |
